# Measurements taken from PubChem BioAssay (NCATS).
# Records with an inconclusive call do not appear. Entries that show only a call come without a potency. Active and inactive are the calls of the source. Calls follow the shape of the dose curve; as a rule, active = well fitted inhibition curve with a large enough effect; inconclusive = small, poorly fitted or top-dose-only effect; inactive = flat fitted curve, though single readings scatter.
# Tests used:
# Assay in all cases: qHTS profiling for inhibitors of Plasmodium falciparum proliferation (AID 504749); also: nearly all actives have a fitted effect of over 60% in size
# Settings in all cases: P. falciparum in erythrocytes, SYBR Green DNA, 72 h; series mostly up to 28.7 µM
# CP329 = system: CP329
# Method in brief: (§1)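 Quantitative HTS: compounds pinned into medium, infected erythrocytes added (0.3% parasitemia, 2.5% hematocrit), 72 h culture at 37 C under 5% CO2. Saponin/Triton lysis with SYBR Green I, overnight RT, then fluorescence read.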
# CP335 = system: CP335
# Method in brief: as §1
# DFO2036 = system: DFO2036
# Method in brief: as §1
# DIV14 = system: DIV14
# Method in brief: as §1
# DIV17 = system: DIV17
# Method in brief: as §1
# DIV30 = system: DIV30
# Method in brief: as §1
# Dd2 = system: Dd2
# Method in brief: as §1
# ECU = system: ECU
# Method in brief: as §1
# FAB9 = system: FAB9
# Method in brief: as §1
# GB4 = system: GB4
# Method in brief: as §1
# Potency is read from the fitted curve at half-maximal effect.
SMILES,Potency (CP329),Potency (CP335),Potency (DFO2036),Potency (DIV14),Potency (DIV17),Potency (DIV30),Potency (Dd2),Potency (ECU),Potency (FAB9),Potency (GB4)
Cc1c(C)n(Cc2ccccc2)c2ccc(C(=O)OCCN(C)C)cc12,inactive,inactive,inactive,inactive,inactive,inactive,inactive,inactive,inactive,–
CCCCCCCCCCCCCCCCOP(=O)([O-])OCC[N+](C)(C)C,inactive,inactive,inactive,inactive,inactive,inactive,inactive,inactive,inactive,–
CC(C)(C(=O)c1cccnc1)c1cccnc1,inactive,inactive,inactive,inactive,inactive,inactive,inactive,inactive,inactive,inactive
CC(=O)OCC(=O)NCCCOc1cccc(CN2CCCCC2)c1,inactive,inactive,inactive,inactive,inactive,inactive,inactive,inactive,inactive,inactive
CC(=O)Nc1c(I)cc(I)c(C(=O)O)c1I,inactive,inactive,inactive,inactive,inactive,inactive,inactive,inactive,inactive,inactive
CC1(C)CCC(NC(=O)[C@@H](N)CCC(=O)O)CC1,inactive,inactive,inactive,inactive,inactive,inactive,inactive,inactive,inactive,inactive
C[N+]1(CCCCC[N+]2(C)CCCC2)CCCC1,inactive,inactive,inactive,inactive,inactive,inactive,inactive,inactive,inactive,inactive
COc1cc2c(cc1OC)C(C(C(=O)N(CCc1ccc(OC)c(OC)c1OC)CCc1ccc(OC)c(OC)c1OC)c1ccccc1)=NCC2 (configuration not stated),13.5 µM (active),5.36 µM (active),inactive,1.35 µM (active),1.35 µM (active),1.35 µM (active),3.98 µM (active),2.24 µM (active),11.2 µM (active),7.57 µM (active)
CC(C)(C)CC(C)(C)c1ccc(OCCOCC[N+](C)(C)Cc2ccccc2)cc1,4.78 µM (active),1.51 µM (active),3.98 µM (active),3.38 µM (active),4.78 µM (active),4.26 µM (active),4.47 µM (active),5.01 µM (active),5.01 µM (active),3.38 µM (active)
CC(C)(C)CC(C)(C)c1ccc(O)c(Cc2ccc(Cl)cc2Cl)c1,4.78 µM (active),1.51 µM (active),2 µM (active),0.601 µM (active),1.07 µM (active),1.51 µM (active),1.58 µM (active),2 µM (active),5.62 µM (active),0.849 µM (active)
COc1cc(OC)cc(OC)c1,inactive,inactive,inactive,inactive,inactive,inactive,inactive,inactive,inactive,inactive
CN=C(NC#N)NCCSCc1csc(N=C(N)N)n1,inactive,inactive,inactive,inactive,inactive,inactive,inactive,inactive,inactive,inactive
COc1c2occc2c(OC)c2c(=O)cc(C)oc12,inactive,inactive,inactive,inactive,inactive,inactive,inactive,inactive,inactive,inactive
Cc1c(N(C)CS(=O)(=O)O)c(=O)n(-c2ccccc2)n1C,inactive,inactive,inactive,inactive,inactive,inactive,inactive,inactive,inactive,inactive
Oc1c(Cl)cc(Cl)cc1Sc1cc(Cl)cc(Cl)c1O,inactive,inactive,inactive,inactive,inactive,inactive,inactive,inactive,inactive,inactive
COc1cccc2c1C(=O)c1c(O)c3c(c(O)c1C2=O)C[C@@](O)(C(C)=O)C[C@@H]3O[C@H]1C[C@H](N)[C@H](O)[C@H](C)O1,6.01 µM (active),4.78 µM (active),4.47 µM (active),1.9 µM (active),1.35 µM (active),6.75 µM (active),2.24 µM (active),8.91 µM (active),3.98 µM (active),1.9 µM (active)
C#C[C@]1(OC(C)=O)CC[C@H]2[C@@H]3CCC4=C[C@@H](OC(C)=O)CC[C@@H]4[C@H]3CC[C@@]21C,inactive,inactive,inactive,inactive,inactive,inactive,inactive,inactive,inactive,inactive
CC(C)(CO)[C@@H](O)C(=O)NCCCO,inactive,inactive,inactive,inactive,inactive,inactive,inactive,inactive,inactive,inactive
C[C@]12CC[C@@H]3c4ccc(O)cc4CC[C@H]3[C@@H]1CC[C@@H]2O,inactive,inactive,inactive,inactive,inactive,inactive,inactive,inactive,inactive,inactive

SMILES,Potency (CP329),Potency (CP335),Potency (DFO2036),Potency (DIV14),Potency (DIV17),Potency (DIV30),Potency (Dd2),Potency (ECU),Potency (FAB9),Potency (GB4)
Cc1cc(N)c2cc(NC(=O)Nc3ccc4nc(C)cc(N)c4c3)ccc2n1,1.69 µM (active),7.57 µM (active),5.62 µM (active),13.5 µM (active),10.7 µM (active),6.01 µM (active),0.891 µM (active),10 µM (active),5.01 µM (active),7.57 µM (active)
Cc1cc(=O)n(-c2ccccc2)n1C,inactive,inactive,inactive,inactive,inactive,inactive,inactive,inactive,inactive,inactive
Nc1ccc(C(=O)O)cc1,inactive,inactive,inactive,inactive,inactive,inactive,inactive,inactive,inactive,inactive
COCc1c(C(C)C)nc(C(C)C)c(/C=C/[C@@H](O)C[C@@H](O)CC(=O)O)c1-c1ccc(F)cc1,inactive,inactive,inactive,inactive,inactive,inactive,inactive,inactive,inactive,inactive
Cc1cccn2c(=O)c(-c3nnn[nH]3)cnc12,inactive,inactive,inactive,inactive,inactive,inactive,inactive,inactive,inactive,inactive
O=C(COc1ccc(Cl)cc1)N1CCN(Cc2ccc3c(c2)OCO3)CC1,inactive,inactive,inactive,inactive,inactive,inactive,inactive,inactive,inactive,inactive
CC(C)COC(=O)OCN1C(=O)CN(CCN2CC(=O)N(COC(=O)OCC(C)C)C(=O)C2)CC1=O,inactive,inactive,inactive,inactive,inactive,inactive,inactive,inactive,inactive,inactive
Cc1c(C(C)C)c(=O)n(-c2ccccc2)n1C,inactive,inactive,inactive,inactive,inactive,inactive,inactive,inactive,inactive,inactive
NC(=NCCCCCCN=C(N)/N=C(\N)Nc1ccc(Cl)cc1)/N=C(\N)Nc1ccc(Cl)cc1,1.69 µM (active),1.69 µM (active),1.78 µM (active),1.07 µM (active),1.07 µM (active),1.51 µM (active),2 µM (active),2.24 µM (active),2 µM (active),1.07 µM (active)
C=CCc1ccc(O)c(OC)c1,inactive,inactive,inactive,inactive,inactive,inactive,inactive,inactive,inactive,inactive
C[C@H]1[C@H](NC(=O)/C(=N/OC(C)(C)C(=O)O)c2csc(N)n2)C(=O)N1S(=O)(=O)O (stereo in doubt),inactive,inactive,inactive,inactive,inactive,inactive,inactive,inactive,inactive,inactive
Cc1c(C)n(CCN(C)C)c2ccc(C(=O)OCCN(C)C)cc12,inactive,inactive,inactive,inactive,inactive,inactive,inactive,inactive,inactive,–
CCC(=O)c1c(O)cc(O)cc1O,inactive,inactive,inactive,inactive,inactive,inactive,inactive,inactive,inactive,inactive
COc1ccc(CCN2CCC(Nc3nc4ccccc4n3Cc3ccc(F)cc3)CC2)cc1,9.53 µM (active),3.79 µM (active),3.55 µM (active),4.78 µM (active),4.78 µM (active),13.5 µM (active),8.91 µM (active),2 µM (active),3.16 µM (active),1.9 µM (active)
Nc1ccc(/C=C/c2ccc(N)cc2S(=O)(=O)O)c(S(=O)(=O)O)c1,inactive,inactive,inactive,inactive,inactive,inactive,inactive,inactive,inactive,inactive
CC(=O)Oc1ccc(C(c2ccc(OC(C)=O)cc2)c2ccccn2)cc1,inactive,inactive,inactive,inactive,inactive,inactive,inactive,inactive,inactive,inactive
NCCC(O)(P(=O)(O)O)P(=O)(O)O,inactive,inactive,inactive,inactive,inactive,inactive,inactive,inactive,inactive,inactive
CCCCCC=CCC=CCCCCCCCC(=O)OCC,inactive,inactive,inactive,inactive,inactive,inactive,inactive,inactive,inactive,inactive
